Screening data deposited in PubChem by Sanford-Burnham Center for Chemical Genomics.
The list is not random: actives were taken first. Their share in the collection is about 3%.
C8 TRAIL sens = viability loss with TRAIL in NB7+C8 cells, primary screen, TRAIL sensitizer project, cell-based, ATPlite luminescence. inhibition (viability loss, TRAIL sensitization), % at 10 µM. 1% of 360,000 active;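 active means compounds causing at least 50% loss of cell viability in the single-dose screen, relative to plate controls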
SENP7 inh = SENP7 protease inhibitors, primary screen, biochemical, luminescence, uHTS | Sentrin-specific protease 7 (Homo sapiens), Q9BQF6 | recombinant SENP7, Z-RLRGG-aminoluciferin luminescence, 40 min | inhibition, % at 5 µM | 1.5% of 330,000 active | AID 434973, 2010;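 active means inhibition above about 50% at the single test dose, limit read from the data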
Target sequence (Q9BQF6 706-1050 limits assumed): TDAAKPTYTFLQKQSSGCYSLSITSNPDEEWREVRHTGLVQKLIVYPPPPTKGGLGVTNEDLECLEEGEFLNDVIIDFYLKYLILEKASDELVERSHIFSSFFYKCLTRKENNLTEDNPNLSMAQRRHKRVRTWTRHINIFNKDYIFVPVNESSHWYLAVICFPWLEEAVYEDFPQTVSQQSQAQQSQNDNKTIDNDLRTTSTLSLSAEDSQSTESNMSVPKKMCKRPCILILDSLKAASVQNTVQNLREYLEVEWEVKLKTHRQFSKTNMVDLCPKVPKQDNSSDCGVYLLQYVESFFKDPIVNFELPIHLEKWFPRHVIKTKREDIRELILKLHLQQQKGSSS
SENP8 block-1 = human SENP8 protease inhibitors, primary screen, biochemical, fluorescence, Nedd8 protein substrate, uHTS | Sentrin-specific protease 8 (Homo sapiens), Q96LD8 | recombinant SENP8 | inhibition, % at 20 µM | 0.64% of 360,000 active; in the data active means inhibition mostly above about 40%, no sharp cut-off; inactive means mostly below about 27%
SENP6 block = SENP6 protease inhibitors, primary screen, biochemical, luminescence, uHTS | Sentrin-specific protease 6 (Homo sapiens), Q9GZR1 | inhibition, % at 10 µM | 1.8% of 330,000 active | Recombinant SENP6 catalytic domain, aminoluciferin luminescence;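 active means inhibition above about 50% at the single tested dose, limit read from the data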
PPC-1+TRAIL kill = compounds killing PPC-1 cancer cells with TRAIL present, primary screen, TRAIL potentiator project, ATPLite luminescence, uHTS; AID 1443, 2008; 0.41% of 220,000 active; PPC-1 cells + TRAIL, ATPLite viability luminescence; cell killing (% activity), % at 4 µM or 5 µM;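 active means cell killing above 50% in the first pass at 4 µM, then a duplicate retest at 5 µM averaging 50% or more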
SENP8 block-2 = SENP8 protease inhibitors, primary screen, biochemical, luminescence; purified SENP8, Z-RLRGG-aminoluciferin cleavage; 1.2% of 330,000 active; inhibition, % at 10 µM; in the data active means inhibition above about 50%
SENP8 conf = SENP8 protease inhibitors, retest, confirmation, biochemical, luminescence, single concentration. Recombinant SENP8, Z-RLRGG-aminoluciferin luminescence, 60 min. shares compounds with SENP7 inh. inhibition, % at 12.5 µM. 40% of 6,200 active;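 active means mean inhibition across replicates above about 50%, limit read from the data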
SENP6 conf = SENP6 protease inhibitors, confirmation, biochemical, luminescence, single concentration; 58% of 6,200 active; recombinant SENP6, Z-RLRGG-aminoluciferin luminescence; shares compounds with SENP7 inh; inhibition, % at 12.5 µM
SENP7 confirm = SENP7 protease inhibitors, retest, confirmation, biochemical, luminescence, single concentration | inhibition, % at 12.5 µM | shares compounds with SENP7 inh | recombinant SENP7, Z-RLRGG-aminoluciferin luminescence, 40 min | 69% of 6,200 active | AID 488917, 2010
Casp3 select = caspase-3 protease inhibitors, confirmation, selectivity assay for SENP inhibitor project, biochemical, single concentration. shares compounds with SENP7 inh. 60% of 6,200 active. inhibition, % at 12.5 µM. purified caspase-3, Z-DEVD-aminoluciferin luminescence, 60 min;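 active means mean inhibition above about 50%, limit read from the data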
Target sequence (P42574 28-227 limits assumed): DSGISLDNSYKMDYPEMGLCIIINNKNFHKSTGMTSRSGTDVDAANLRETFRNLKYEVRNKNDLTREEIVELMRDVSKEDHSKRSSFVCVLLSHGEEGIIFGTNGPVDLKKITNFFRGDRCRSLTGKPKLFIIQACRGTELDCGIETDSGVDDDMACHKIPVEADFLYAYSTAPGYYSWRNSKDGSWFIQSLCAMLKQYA
SENP luc ctr = interferes with luciferase luminescence in SENP counter-screen | shares compounds with SENP7 inh | Pre-incubated SENP8/Z-RLRGG-aminoluciferin, luciferase luminescence interference | inhibition, % at 12.5 µM | 39% of 6,200 active;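 active means mean inhibition above about 50% when retested at one dose, limit read from the data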
Numbers stand for hits; i = inactive; nt = no result shown.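 How the source made its calls, unless noted: active means mean inhibition above about 50% in the one-dose retest (limit read from the data); inactive means the rest.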

SMILES	C8 TRAIL sens	SENP7 inh	SENP8 block-1	SENP6 block	PPC-1+TRAIL kill	SENP8 block-2	SENP8 conf	SENP6 conf	SENP7 confirm	Casp3 select	SENP luc ctr
O=C(c1cc2cc(Br)ccc2[nH]1)N1CCc2ccccc21	i	i	i	i	nt	i	nt	nt	nt	nt	nt
O=C(OCC(=O)N1CCc2ccccc21)c1ccccc1[N+](=O)[O-]	i	91	i	87	nt	86	94	94	102	95	74
COc1ccccc1-c1nnc(NC(=O)C(C)Sc2nncn2C)s1 (stereo not given)	i	i	i	i	i	i	nt	nt	nt	nt	nt
COc1ccccc1/C=C1\Cc2ccccc2C1=O	i	nt	i	nt	i	nt	nt	nt	nt	nt	nt
COC(=O)Cc1ccc2sc(-c3ccccc3)nc2c1	62.5	100.3	i	93.9	i	94.5	96.5	97.7	101.1	95.5	94.2
CC1=C(C(=O)N2CCOCC2)CC(CC(=O)NC2CCCC2)C(=O)N1CCCN1CCCC1=O (stereo not given)	i	nt	i	nt	nt	nt	nt	nt	nt	nt	nt
COc1ccccc1Nc1nc(-c2cccnc2)cs1	i	52.7	i	67.4	nt	50.4	i	i	77.9	i	59.8
CCOC(=O)N1CCN(C(=O)c2noc3c2COc2ccccc2-3)CC1	i	54	i	61	nt	i	i	i	78	75	i
COc1ccc(C(=O)NC2CCN(C(=S)NCc3ccco3)CC2)cc1	i	60	i	i	i	i	i	i	i	i	i
O=C1CC(/C=C/c2ccccc2)=Nc2ccccc2N1	i	i	i	66.7	i	i	i	i	55.9	i	i
Nc1c(C(=O)Nc2ccc3c(c2)OCCO3)nnn1Cc1ccc(Br)cc1	i	i	i	i	nt	i	nt	nt	nt	nt	nt
CNc1cc(-c2cccc(OC)c2F)nc2ccnn12	i	nt	i	nt	nt	nt	nt	nt	nt	nt	nt
CC1(Cc2ccc(F)c(Cl)c2)C(=O)Nc2c(Cl)cccc21 (stereo not given)	i	nt	i	nt	nt	nt	nt	nt	nt	nt	nt
CCOC(=O)c1sc2nc3c(cc2c1N)COC(C(C)C)C3 (stereo not given)	i	51	i	i	i	i	i	i	i	i	i
COc1ccccc1N/C=C/c1onc(C)c1[N+](=O)[O-]	i	99	i	99	i	96	84	95	96	92	i
Cc1ccc(NC(=O)C(C)Sc2nnc3n2CCCCC3)cc1S(=O)(=O)N1CCOCC1 (stereo not given)	i	nt	i	nt	nt	nt	nt	nt	nt	nt	nt
CN(C)c1ncnc2c1ncn2[C@H]1CN(Cc2cccnc2)C[C@@H](CO)O1	i	nt	i	nt	nt	nt	nt	nt	nt	nt	nt
CCOC(=O)/C=C(\C)N1N=C(c2ccccc2)CC1c1ccccc1 (stereo not given)	i	i	i	51.9	i	i	i	i	75.4	i	i
COc1ccc(S(=O)(=O)N2CCOC23CCN(S(=O)(=O)c2cc(C)ccc2OC)CC3)cc1	i	i	i	i	nt	i	nt	nt	nt	nt	nt
COc1cc(/C=C(\C#N)c2nc3ccccc3[nH]2)cc(Br)c1OCc1ccccc1	i	i	i	i	i	i	nt	nt	nt	nt	nt
O=[N+]([O-])c1ccc(Cl)c(S(=O)(=O)Nc2cccc(-c3ccc(N4CCCC4)nn3)c2)c1	i	i	i	92.0	nt	86.3	i	90.8	97.7	85.9	i
C/C(=N\OC(=O)c1ccc(F)cc1)c1sc(-c2ccc(Cl)cc2)nc1C	i	i	i	i	nt	i	nt	nt	nt	nt	nt
COc1ccc(NC(=S)Nc2cccc3ccccc23)cc1OC	i	62.9	i	88.2	nt	77.5	i	i	i	i	i
Cc1cc(=O)[nH]c(N/N=C/c2sccc2C)n1	i	56	i	64	i	i	i	i	79	81	i
c1ccc(CCNc2ncnc3c2cnn3-c2ccccc2)cc1	i	i	i	58	i	i	58	51	82	i	i
SMILES	C8 TRAIL sens	SENP7 inh	SENP8 block-1	SENP6 block	PPC-1+TRAIL kill	SENP8 block-2	SENP8 conf	SENP6 conf	SENP7 confirm	Casp3 select	SENP luc ctr
COc1ccc2oc(C(=O)N3CCc4ccccc43)c(C)c2c1	82.0	99.9	i	95.8	nt	95.7	71.7	88.2	95.7	84.9	i
COc1cccc(NC(=O)CSc2nc3c(c(-c4ccco4)c2C#N)CCCC3)c1	i	i	i	i	i	i	nt	nt	nt	nt	nt
CCOC(=O)C1(C)CCN1C(=O)c1cccc(Cl)c1 (stereo not given)	i	nt	i	nt	nt	nt	nt	nt	nt	nt	nt
Cc1ccc(/C=N/NC(=O)c2ccoc2C)s1	i	85	i	88	i	74	i	77	95	93	80
COCCN(C(=O)c1csnn1)C(C(=O)NC1CCCC1)c1ccccc1F (stereo not given)	i	i	i	i	nt	i	nt	nt	nt	nt	nt
O=C(Nc1ccccc1)Oc1ccc[nH]c1=O	i	i	i	74.5	i	i	i	i	i	i	i
Cc1ccc(C(=O)NCCN(C)C)c(C)c1	i	i	i	i	i	i	nt	nt	nt	nt	nt
CC1=NN(c2ccccc2)C(=O)/C1=C\c1ccc(Br)s1	i	i	i	i	i	i	nt	nt	nt	nt	nt
O=C(/C=C\Nc1ccc(Br)cc1)c1cccnc1	65.9	66.4	i	82.6	i	57.0	66.3	64.3	82.9	71.1	i
O=C(CSc1nc2ccccc2s1)N/N=C/c1ccc(C(=O)O)cc1	i	i	i	i	i	i	nt	nt	nt	nt	nt
O=C(Nc1nc2ccccc2s1)c1c(F)cccc1Cl	i	i	i	i	nt	i	nt	nt	nt	nt	nt
Cc1ccc(NS(=O)(=O)c2ccc3c(c2)C(=O)c2ccccc2C3=O)c(C)c1	i	nt	i	nt	i	nt	nt	nt	nt	nt	nt
COc1ccc(NC(=O)c2sc(SC)nc2N)cc1	i	52	i	i	i	i	i	i	74	64	52
Cc1cc(C)c(S(=O)(=O)/N=C2/C=C(SCC(=O)O)C(=O)c3ccccc32)cc1C	i	i	54	62	i	i	i	i	i	i	i
CCOC(=O)N1CCC(N2Cc3cccc(C(=O)Nc4ccc(F)cc4)c3C2=O)CC1	i	i	i	i	i	i	nt	nt	nt	nt	nt
